Inconclusive results are not listed. Calls of active or inactive are those of the source. Calls follow the shape of the dose curve; as a rule, active = well fitted curve in the direction sought with a large enough effect; inconclusive = small, poorly fitted or top-dose-only effect, or another doubt; inactive = no such curve, though single readings can be large; an effect the other way counts as inactive or inconclusive.
Tests used:
[1] = test system: Zika virus NS2B-NS3 protease (linked construct); assay: Primary screen NINDS Rhodamine qHTS for Zika virus inhibitors (AID 1347160); also: nearly all actives have a fitted effect of over 55% in size
In short: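 Percent inhibition, normalized to uninhibited and enzyme-free controls, is fitted to a 4-parameter Hill equation. Fluorescence change comes from a 15-min cleavage of 1.5 microM bis-peptide Rhodamine110 substrate by 25 nM linked NS2B-NS3 at room temperature.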

[2] = target: Calcium and integrin-binding protein 1 (Homo sapiens) (UniProt Q99828); assay: Primary qHTS for Identification of Calcium Integrin Binding Protein 1 (CIB1) Competitor (AID 1508620);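 also: GST tagged CIB1 binding a fluorescein labelled alphaIIb integrin peptide tracer; top concentration of the series differs between compounds; % is scaled to controls: 0 for no effect and ±100 for the full control effect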
In short: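 Fluorescence polarization competition: CIB1-GST (1 uM final) preincubated with compound 15 min at room temperature, then FITC-labeled alphaIIb peptide (100 nM final) added for another 15 min. Polarization read at Ex 480/Em 540.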

[3] = target: Glutathione peroxidase 1 (Homo sapiens) (UniProt P07203); assay: Primary qHTS Assay for Inhibitors of Recombinant Selenoprotein Glutathione Peroxidase 1 (GPX1) (AID 1845191); also: nearly all actives have a fitted effect of over 65% in size
In short: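 Recombinant GPX1 (10 nM final) was preincubated with compound for 30 min at room temperature, then reacted with 1 mM GSH, 0.5 mM CHP, 0.5 mM NADPH and 100 nM glutathione reductase; NADPH fluorescence (340/450 nm) was read at 0 and 15 min.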

[4] = target: Phospholipid hydroperoxide glutathione peroxidase GPX4 (Homo sapiens) (UniProt P36969); assay: Primary qHTS Assay for Inhibitors of Recombinant Selenoprotein Glutathione Peroxidase 4 (GPX4) (AID 1845192); also: % is scaled to controls: 0 for no effect and ±100 for the full control effect; nearly all actives have a fitted effect of over 65% in size
In short: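 GR-coupled readout: 100 nM GR, 1 mM GSH, 0.5 mM NADPH; NADPH fluorescence (ex 340/em 450 nm) read at t=0 and after 15 min RT. GPX4 200 nM, preincubated 30 min with compound; substrate 0.5 mM CHP.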

[5] = target: Luciferin 4-monooxygenase (Photinus pyralis) (UniProt P08659); assay: Primary firefly luciferase (FLuc) qHTS assay for identification of artifact compounds. (AID 1845220); settings: outcome: dose series up to 54.1 µM unless noted; also: nearly all actives have a fitted effect of over 60% in size
In short: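 In this counter-screen for luciferase artifacts, test compounds met substrate (10 uM each luciferin and ATP) before 10 nM enzyme started the reaction. Light output was measured 5 min later.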

[6] = Primary fluorescence-based thiol-reactive (MSTI) qHTS assay for identification of artifact compounds. (AID 1845221);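 also: thiol-reactive compounds lower the probe fluorescence signal; nearly all actives have a fitted effect of over 65% in size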
In short: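 Probe: MSTI 4 uM, PBS pH 7.4, 2% DMSO. Incubation 1 h, RT, light-protected. Readout fluorescence 525/598 nm.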

[7] = test system: Nanoluciferase (engineered Oplophorus gracilirostris luciferase); assay: Primary Nanoluciferase (NLuc) qHTS assay for identification of artifact compounds. (AID 1845222);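 also: NLuc secreted into diluted conditioned medium of S16 cells; 0% = DMSO and -100% = no enzyme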
In short: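 Using secreted nanoluciferase in S16 culture medium (0.22 um filtered, 1:55 dilution), compounds were preincubated 15 min at RT. Signal was generated with Nano-Glo reagent (1:100) over 5 min.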

[8] = Primary redox qHTS assay for identification of artifact compounds. (AID 1845223);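 also: 0% = DMSO and 100% = reference compound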
In short: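 Amplex Red (25 uM) and HRP (250 mU/mL) in HBSS, with compounds for 15 min, then 250 uM DTT for 30 min, room temperature, dark. Fluorescence 525/598 nm read; normalized to DMSO and 10 uM DA3003; Hill fit.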

[9] = test system: CRL-7250; assay: Cytotoxic Profiling of Annotated Libraries Using Quantitative High-Throughput Screening (AID 1296008); settings: Five cell lines viability, CellTiter-Glo ATP luminescence, 48-72 h; max response: hits give low values; also: nearly all actives have a fitted effect of over 60% in size; also: potency is read from the fitted curve at half-maximal effect; as to max response: % is scaled to controls: 0 for no effect and ±100 for the full control effect
In short: (§1)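 Compounds were pin-transferred onto cells and incubated 48 or 72 hr at 37 degree Celsius, 95% humidity. CellTiter-Glo was added, plates sat 10 min at room temperature, then ATP-coupled luminescence was imaged as the viability read-out.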

[10] = test system: KB-3-1; assay: as above; settings: Five cell lines viability, CellTiter-Glo ATP luminescence, 48-72 h; max response: hits give low values
In short: as §1

[11] = test system: C33A; assay: Primary qHTS to identify gynecologic anti-cancer compounds using libraries of approved drugs and bioactive compounds (AID 1345084); settings: Gynecologic cancer cell panel viability, ATPlite luminescence, 48 h; series mostly up to 57.5 µM; also: % is scaled to controls: 0 for no effect and ±100 for the full control effect; nearly all actives have a fitted effect of over 55% in size
In short: (§2)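 Cell viability after 48 h drug treatment, ATPlite luminescence readout; five doses.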

[12] = test system: CAOV3; assay: as above; settings: Gynecologic cancer cell panel viability, ATPlite luminescence, 48 h; series mostly up to 57.5 µM
In short: as §2

[13] = test system: CASKI; assay: as above; settings: Gynecologic cancer cell panel viability, ATPlite luminescence, 48 h; series mostly up to 57.5 µM
In short: as §2

[14] = test system: Es-2; assay: as above; settings: Gynecologic cancer cell panel viability, ATPlite luminescence, 48 h; series mostly up to 57.5 µM
In short: as §2

[15] = test system: Hek293T; assay: as above; settings: Gynecologic cancer cell panel viability, ATPlite luminescence, 48 h, control line for the selectivity index; series mostly up to 57.5 µM
In short: as §2

[16] = test system: JEG-3; assay: as above; settings: Gynecologic cancer cell panel viability, ATPlite luminescence, 48 h; series mostly up to 57.5 µM
In short: as §2

[17] = test system: OV90; assay: as above; settings: Gynecologic cancer cell panel viability, ATPlite luminescence, 48 h; series mostly up to 57.5 µM
In short: as §2

[18] = test system: PA-1; assay: as above; settings: Gynecologic cancer cell panel viability, ATPlite luminescence, 48 h; series mostly up to 57.5 µM
In short: as §2

[19] = test system: Tov-21-G; assay: as above; settings: Gynecologic cancer cell panel viability, ATPlite luminescence, 48 h; series mostly up to 57.5 µM
In short: as §2

[20] = test system: Tov112D; assay: as above; settings: Gynecologic cancer cell panel viability, ATPlite luminescence, 48 h; series mostly up to 57.5 µM
In short: as §2

Phospholipid hydroperoxide glutathione peroxidase GPX4 (Homo sapiens), sequence (P36969 whole entry, looked up): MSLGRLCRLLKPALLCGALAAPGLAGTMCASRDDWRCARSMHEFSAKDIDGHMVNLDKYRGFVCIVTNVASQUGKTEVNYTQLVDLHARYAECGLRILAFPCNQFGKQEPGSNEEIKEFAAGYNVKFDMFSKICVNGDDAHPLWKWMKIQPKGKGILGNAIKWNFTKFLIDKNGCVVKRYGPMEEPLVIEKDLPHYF
Glutathione peroxidase 1 (Homo sapiens), sequence (P07203 whole entry, looked up): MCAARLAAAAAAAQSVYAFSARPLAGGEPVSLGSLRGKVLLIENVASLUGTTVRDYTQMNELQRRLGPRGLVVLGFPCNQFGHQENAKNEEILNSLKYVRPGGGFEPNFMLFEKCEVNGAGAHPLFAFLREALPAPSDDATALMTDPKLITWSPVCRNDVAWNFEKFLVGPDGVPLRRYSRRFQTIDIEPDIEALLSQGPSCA
Calcium and integrin-binding protein 1 (Homo sapiens), sequence (Q99828 whole entry, looked up): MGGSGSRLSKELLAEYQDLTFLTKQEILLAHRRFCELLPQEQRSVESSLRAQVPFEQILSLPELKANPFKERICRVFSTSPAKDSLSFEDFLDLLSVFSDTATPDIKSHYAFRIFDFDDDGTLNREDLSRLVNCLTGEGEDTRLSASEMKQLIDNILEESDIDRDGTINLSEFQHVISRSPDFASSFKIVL

CCCCCn1cc(C(=O)c2cccc3ccccc23)c2ccccc21
active: Potency [9] 18.4 µM
inactive: Potency [1] | Potency [2] | Potency [3] | Potency [4] | outcome [5] | Potency [6] | Potency [7] | Potency [8] | max response [10] -15.1% | Potency [11] | Potency [12] | Potency [13] | Potency [14] | Potency [15] | Potency [16] | Potency [17] | Potency [18] | Potency [19] | Potency [20]

COC(=O)C12C(=O)C(C)(O)C(=O)C1(C)C(C)=CC1C3(C=O)CCC(OC(C)=O)C(C)(C)C3CCC12C (stereo not given)
inactive: Potency [2] | Potency [3] | Potency [4] | outcome [5] inactive [at 25.7 µM] | Potency [6] | Potency [7] | Potency [8] | max response [9] -2.11% | max response [10] 6.36% | Potency [11] | Potency [12] | Potency [13] | Potency [14] | Potency [15] | Potency [16] | Potency [17] | Potency [18] | Potency [19] | Potency [20]

COc1ccc2c(c1)c(CCN(C)C)cn2S(=O)(=O)c1ccccc1
inactive: Potency [2] | Potency [3] | outcome [5] | Potency [6] | Potency [7] | Potency [8] | max response [9] 1.29% | max response [10] -1.74% | Potency [11] | Potency [12] | Potency [13] | Potency [14] | Potency [15] | Potency [16] | Potency [17] | Potency [18] | Potency [19] | Potency [20]

Cc1cccc(NC(=O)NC2N=C(c3ccccc3)c3ccccc3N(CC(=O)c3ccccc3C)C2=O)c1 (stereo not given)
inactive: Potency [1] | Potency [3] | Potency [4] | outcome [5] | Potency [6] | Potency [7] | Potency [8] | max response [9] 0.833% | max response [10] 7.53% | Potency [11] | Potency [13] | Potency [14] | Potency [15] | Potency [16] | Potency [17] | Potency [18] | Potency [19] | Potency [20]

CCC1CN2CCC3(C(=O)Nc4cccc(O)c43)C2CC1/C(=C/OC)C(=O)OC (stereo not given)
inactive: Potency [1] | Potency [2] | Potency [3] | Potency [4] | outcome [5] | Potency [6] | Potency [7] | Potency [8] | max response [9] -15.5% | max response [10] -16.6% | Potency [11] | Potency [12] | Potency [13] | Potency [14] | Potency [15] | Potency [16] | Potency [17] | Potency [18] | Potency [19] | Potency [20]

Source: PubChem BioAssay (NCATS)
